Reference: PubChem BioAssay (NCI)
This is part of a sample that, as a whole, favours compounds with a hit. Of some 79,000 tested, about 15% had one in any assay. Values without a mark were called inactive. The source made the active and inactive calls. Cut-off read from the data, not from the text of the source: active = growth inhibition above about 70%; inactive = the rest.

Tests used:
[1] = NCI Yeast Anticancer Drug Screen. Data for the rad50 strain (AID 155);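 note: 0% = growth of vehicle-only cultures of the same strain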; settings: S. cerevisiae rad50 strain growth inhibition, stronger effect = higher value
Outline: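 Growth of the mutant yeast was measured after compound exposure and referenced to vehicle-treated cultures.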

[2] = NCI Yeast Anticancer Drug Screen. Data for the mec2-1 strain (AID 157); settings: S. cerevisiae mec2-1 strain, stronger effect = higher value
Outline: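 Readout is yeast growth inhibition, normalised to vehicle-treated controls, in the mec2-1 strain exposed to compound.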

[3] = NCI Yeast Anticancer Drug Screen. Data for the sgs1 mgt1 strain (AID 161);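 note: 0% = growth of cultures given vehicle only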; settings: S. cerevisiae sgs1 mgt1 strain, stronger effect = higher value
Outline: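 Percent growth inhibition was derived by comparing compound-exposed mutant yeast with vehicle-exposed cultures. The strain carries alterations in DNA damage repair.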

[4] = NCI Yeast Anticancer Drug Screen. Data for the cln2 rad14 strain (AID 165);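 note: 0% = growth equal to vehicle treated cultures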; settings: S. cerevisiae cln2 rad14 strain, stronger effect = higher value
Outline: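 Relative to vehicle controls, growth inhibition of compound-treated cln2 rad14 yeast was recorded.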

[5] = NCI Yeast Anticancer Drug Screen. Data for the bub3 strain (AID 167); settings: S. cerevisiae bub3 mutant strain, stronger effect = higher value
Outline: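 Whole-cell yeast assay. The mutant strain was incubated with compounds, and growth inhibition was determined by comparison with vehicle-treated cells.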

[6] = NCI Yeast Anticancer Drug Screen. Data for the mlh1 rad18 strain (AID 175); settings: S. cerevisiae mlh1 rad18 strain growth inhibition, stronger effect = higher value
Outline: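 Test agents were incubated with a yeast strain of defined genotype (DNA damage repair defect). Inhibition of growth was derived by comparison with vehicle-exposed cultures.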

[7] = at 5.0 µM (retest, dose inferred, filed as 0.5)
[8] = at 50.0 µM (retest, dose inferred, filed as 5.0)

| SMILES | growth inhibition [1, 7] | growth inhibition [1, 8] | growth inhibition ([1]; at 50.0 µM) | growth inhibition [2, 7] | growth inhibition [2, 8] | growth inhibition ([2]; at 50.0 µM) | growth inhibition [3, 7] | growth inhibition [3, 8] | growth inhibition ([3]; at 50.0 µM) | growth inhibition [4, 7] | growth inhibition [4, 8] | growth inhibition ([4]; at 50.0 µM) | growth inhibition [5, 7] | growth inhibition [5, 8] | growth inhibition ([5]; at 50.0 µM) | growth inhibition [6, 7] | growth inhibition [6, 8] | growth inhibition ([6]; at 50.0 µM) |
| --- | --- | --- | --- | --- | --- | --- | --- | --- | --- | --- | --- | --- | --- | --- | --- | --- | --- | --- |
| CCOC(=O)C(NC(C)=O)[CH](c1ccc(OC)cc1)[Sn]([c]1ccccc1)([c]1ccccc1)[c]1ccccc1 (stereo not given) | 99% (active) | 99% (active) | 48.6% | 99% (active) | 99% (active) | 58.1% | 99% (active) | 99% (active) | 48.2% | 98% (active) | 99% (active) | 99% (active) | 99% (active) | 98% (active) | 47.4% | 99% (active) | 99% (active) | 85.4% (active) |
| COc1ccc2ccnc(Cc3ccc(OCc4ccccc4)c(OC)c3)c2c1 | 42% | 42% | 89.5% (active) | 27% | 27% | 87.3% (active) | 28% | 28% | 89.7% (active) | 12% | 12% | 87% (active) | 28% | 28% | 86.5% (active) | 29% | 29% | 86% (active) |
| COc1cc[c]([Sn]([c]2ccc(OC)cc2)([c]2ccc(OC)cc2)[c]2ccc(OC)cc2)cc1 | 1% | 1% | 80.5% (active) | 6% | 6% | 85.3% (active) | -5% | -5% | 80.8% (active) | -9% | -9% | 85.8% (active) | 6% | 6% | 82.3% (active) | -14% | -14% | 78.8% (active) |
| CCC(=O)C(CCN(CC)CC)(CCN(CC)CC)c1ccccc1 | -1% | -5% | 87.5% (active) | -2% | -4% | 99.3% (active) | -2% | -4% | 42.4% | 3% | -8% | 71% (active) | 1% | -3% | 99.2% (active) | -2% | -7% | 97.8% (active) |
| O=C1CCCCO1 | 1% | 3% | -15.8% | -1% | -3% | -19.4% | 0% | -4% | -27.1% | 3% | -2% | 19.4% | -1% | -3% | -43.3% | 0% | 1% | -4.85% |
